PubChem BioAssay
Records with an inconclusive call do not appear. Active and inactive are the calls of the source.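 Rule for the calls, unless noted: active = normalized viability below 100% at a tested concentration; inactive = the rest.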

Legend:
[1] = viability loss in pontine glioma line – cell-based, SU-DIPG-XVII, MIPE5.0, CellTiter-Glo, qHTS, dose response (AID 1347060; cut-off not given, nearly all actives have AC50 up to about 26 µM;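 for AC50: cells exposed to compound for 48 hours before viability readout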); details: CellTiter-Glo ATP luminescence
[2] = viability loss with induced miR-34 in A549 – imaging, A549 dox-inducible miR-34, nuclei and caspase counts, primary screen (AID 1347080;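 active = compounds whose cell count with miR-34 switched on is under 0.7 times the count with it off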); details: A549 miR-34 inducible, Hoechst nuclei count, 48 h
[3] = MELAS cybrid and Rieske KO viability enhancers – cell-based, MELAS cybrids, Rieske KO mouse fibroblasts, CellTiter-Glo, primary screen (AID 1508586;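 active = mean z-score across replicates of 1.96 or higher in either the MELAS or the Rieske mutant cell line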;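 note: z relative to plate mean and SD of compound and empty wells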); details: low glucose
[4] = viability loss in pontine glioma line – cell-based, SU-DIPG-XIII, MIPE4.0, CellTiter-Glo, qHTS, dose response (AID 1347061; cut-off not given, nearly all actives have AC50 up to about 37 µM;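 note: cells exposed to compound for 48 hours before readout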); details: CellTiter-Glo ATP luminescence
[5] = viability loss in pontine glioma line – cell-based, JHH-DIPG-1, MIPE4.0, CellTiter-Glo, qHTS, dose response (AID 1347062; cut-off not given, nearly all actives have AC50 up to about 27 µM;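 for AC50: cells exposed to compound for two days before readout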); details: JHH-DIPG-1 viability, CellTiter-Glo ATP luminescence
[6] = viability loss in pontine glioma line – cell-based, SU-DIPG-IV, MIPE4.0, CellTiter-Glo, qHTS, dose response (AID 1347063; cut-off not given, nearly all actives have AC50 up to about 30 µM;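 note: compound exposure lasted 48 hours before the viability readout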); details: CellTiter-Glo ATP luminescence
[7] = viability loss in pontine glioma line – cell-based, SU-DIPG-XIII, MIPE5.0, CellTiter-Glo, qHTS, dose response (AID 1347064; cut-off not given, nearly all actives have AC50 up to about 23 µM;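 for AC50: cells exposed to compound for 48 hours before the viability read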); details: CellTiter-Glo ATP luminescence
[8] = viability loss in pontine glioma line – cell-based, SU-DIPG-XXV, MIPE5.0, CellTiter-Glo, qHTS, dose response (AID 1347065; cut-off not given, nearly all actives have AC50 up to about 26 µM;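 note: cells exposed to compound for 48 hours before ATP readout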); details: CellTiter-Glo ATP luminescence
[9] = growth inhibition of DIPG cells – cell-based, MIPE4.0 library, CellTiter-Glo luminescence, qHTS (AID 1347066; cut-off not given, nearly all actives have AC50 up to about 30 µM;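 note: cells exposed to compound for 48 hours before readout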); details: SU-DIPG-VI viability, CellTiter-Glo ATP luminescence
[10] = JHH-DIPG-1 glioma cell viability, MIPE5.0 library, CellTiter-Glo luminescence, qHTS (AID 1347067; cut-off not given, nearly all actives have AC50 up to about 26 µM;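 note: cells exposed to compound for 48 hours before readout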); details: JHH-DIPG-1 glioma viability, CellTiter-Glo ATP luminescence
[11] = growth inhibition of DIPG cells – cell-based, MIPE5.0 library, qHTS (AID 1347068; cut-off not given, nearly all actives have IC50 up to about 30 µM;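 for IC50: cells exposed to compound for 48 hours before viability readout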); details: SU-DIPG-XXV viability
[12] = drug combination growth inhibition, ovarian cancer – cell-based, oncology-focused library, rucaparib conditional, profiling panel (AID 1508598); details: patient-derived ovarian cancer cells, CellTiter-Glo viability, 144 h, stronger effect = lower value
[13] = stronger effect = lower value, cell number ratio, induced over uninduced
[14] = measured here: relative caspase fold change +Dox/-Dox
[15] = measured here: total cells with miR-34 induction, stronger effect = lower value
[16] = measured here: total cells without miR-34 induction
[17] = MELAS cybrid survival, CellTiter-Glo 48 h, stronger effect = higher value
[18] = Rieske KO mouse fibroblast survival, CellTiter-Glo 72 h

CC(=O)N1CCN(CCOc2ccc(C3CCN(C4=Nn5c(nnc5C(F)(F)F)CC4)CC3)cc2)CC1
inactive: outcome [1] | fold change [2, 13] 0.859 | z-score [3, 17] -0.00811
0.882: fold change [2, 14]
6900: cell count [2, 16]
-0.339: z-score [3, 18]
5930: cell count [2, 15]

C[C@@H]1CCO[C@H]2Cn3cc(C(=O)NCc4ccc(F)cc4F)c(=O)c(O)c3C(=O)N12
inactive: outcome [4] | outcome [5]

O=C(NCCCCN1CCOCC1)c1cc2ccccc2o1
active: AC50 [10] 23.5 µM
inactive: outcome [4] | outcome [5] | outcome [6] | outcome [7] | outcome [8] | outcome [9] | outcome [11]

C[C@@]12C(=O)OC(=O)[C@@]1(C)C1CCC2O1
active: AC50 [4] 1.66 µM | AC50 [5] 2.64 µM | AC50 [6] 1.48 µM

O=C(CO)N1CCC(c2[nH]nc(-c3ccc(Cl)cc3)c2-c2ccncn2)CC1
inactive: outcome [4] | outcome [5] | outcome [6] | outcome [7] | outcome [8] | outcome [9] | outcome [11]

O=C(O)c1ccc(-c2cc3cccnc3c(-c3ccc4nonc4c3)n2)cc1
active: AC50 [5] 20.9 µM | AC50 [6] 26.4 µM
inactive: outcome [4]

CCNc1cc(NC2CCC(O)CC2)nc(Nc2ccc3c(ccn3Cc3ccccc3)c2)n1 (stereo unspecified)
active: AC50 [5] 26.4 µM | AC50 [6] 18.7 µM | AC50 [7] 23.5 µM | AC50 [8] 16.6 µM | AC50 [10] 23.5 µM
inactive: outcome [4]

CCOC(=O)C1=C[C@@H](OC(CC)CC)[C@H](NC(C)=O)[C@@H](N)C1
-0.618: z-score [3, 18]
9340: cell count [2, 15]
10400: cell count [2, 16]
1.08: fold change [2, 14]
inactive: outcome [4] | outcome [5] | outcome [6] | outcome [7] | outcome [8] | outcome [9] | outcome [10] | outcome [11] | fold change [2, 13] 0.9 | z-score [3, 17] 0.348

Cc1ccc(NC(=O)Nc2cc(C(F)(F)F)ccc2F)cc1Nc1ccc2c(c1)NC(=O)/C2=C\c1ccc[nH]1
active: AC50 [4] 18.7 µM | AC50 [5] 18.7 µM | AC50 [6] 4.18 µM | AC50 [7] 8.33 µM | AC50 [8] 6.61 µM | AC50 [9] 3.72 µM | AC50 [10] 10.5 µM | IC50 [11] 9.34 µM

O=S(=O)(N=Cc1c(O)ccc2ccccc12)c1cccs1
active: AC50 [6] 9.35 µM
inactive: outcome [4] | outcome [5]

Cc1cc2c(F)c(Oc3ncnn4cc(OC[C@@H](C)O)c(C)c34)ccc2[nH]1
active: AC50 [1] 14.8 µM | IC50 [11] 14.8 µM | viability ([12]; at 0.00488 µM, OCI-P5x cells, without rucaparib) 99.9% | viability ([12]; at 0.0781 µM, OCI-P5x cells, with rucaparib 20 µM, 100% = cells with rucaparib alone) 99%
inactive: viability ([12]; at 0.000305 µM, OCI-C5x cells, with rucaparib 10 µM, 100% = cells with rucaparib alone) 117% | viability ([12]; at 0.000305 µM, OCI-C5x cells, without rucaparib) 131% | viability ([12]; at 0.000305 µM, OCI-P5x cells, with rucaparib 20 µM, 100% = cells with rucaparib alone) 112% | viability ([12]; at 0.000305 µM, OCI-P5x cells, without rucaparib) 105% | viability ([12]; at 0.00122 µM, OCI-C5x cells, with rucaparib 10 µM, 100% = cells with rucaparib alone) 131% | viability ([12]; at 0.00122 µM, OCI-C5x cells, without rucaparib) 128% | viability ([12]; at 0.00122 µM, OCI-P5x cells, with rucaparib 20 µM, 100% = cells with rucaparib alone) 112% | viability ([12]; at 0.00122 µM, OCI-P5x cells, without rucaparib) 109% | viability ([12]; at 0.00488 µM, OCI-C5x cells, with rucaparib 10 µM, 100% = cells with rucaparib alone) 125% | viability ([12]; at 0.00488 µM, OCI-C5x cells, without rucaparib) 126% | viability ([12]; at 0.00488 µM, OCI-P5x cells, with rucaparib 20 µM, 100% = cells with rucaparib alone) 108% | viability ([12]; at 0.0195 µM, OCI-C5x cells, with rucaparib 10 µM, 100% = cells with rucaparib alone) 111% | viability ([12]; at 0.0195 µM, OCI-C5x cells, without rucaparib) 124% | viability ([12]; at 0.0195 µM, OCI-P5x cells, with rucaparib 20 µM, 100% = cells with rucaparib alone) 110% | viability ([12]; at 0.0195 µM, OCI-P5x cells, without rucaparib) 102% | viability ([12]; at 0.0781 µM, OCI-C5x cells, with rucaparib 10 µM, 100% = cells with rucaparib alone) 123% | viability ([12]; at 0.0781 µM, OCI-C5x cells, without rucaparib) 141% | viability ([12]; at 0.0781 µM, OCI-P5x cells, without rucaparib) 108% | viability ([12]; at 0.313 µM, OCI-C5x cells, with rucaparib 10 µM, 100% = cells with rucaparib alone) 122% | viability ([12]; at 0.313 µM, OCI-C5x cells, without rucaparib) 129% | viability ([12]; at 0.313 µM, OCI-P5x cells, with rucaparib 20 µM, 100% = cells with rucaparib alone) 113% | viability ([12]; at 0.313 µM, OCI-P5x cells, without rucaparib) 106% | viability ([12]; at 1.25 µM, OCI-C5x cells, with rucaparib 10 µM, 100% = cells with rucaparib alone) 117% | viability ([12]; at 1.25 µM, OCI-C5x cells, without rucaparib) 135% | viability ([12]; at 1.25 µM, OCI-P5x cells, with rucaparib 20 µM, 100% = cells with rucaparib alone) 109% | viability ([12]; at 1.25 µM, OCI-P5x cells, without rucaparib) 102%
